mHTT-CaM PPI inh: mutant huntingtin-calmodulin interaction inhibitors – biochemical, AlphaScreen, primary screen | P42858 | AlphaScreen His-mHTT/GST-CaM binding, luminescence | inhibition, % at 15 µM | 190,000 compounds, 3.6% hits | AID 1671202, 2021
Pf apPOL block: Pf-apPOL inhibitors, biochemical, fluorescence; inhibition, % at 10 µM; 210,000 compounds, 0.25% hits; Plasmodium falciparum apicoplast DNA polymerase (apPOL); Recombinant Pf-apPOL, molecular beacon fluorescence, 1.5 h
Each line names hits and unclear results; the compound was inactive in the other large screens; ! = a repeat was not active. The full list was thinned out, with hits kept by preference. Rule as the data show it: active = inhibition above about 50%; inactive = the rest.

Cc1cc2n(n1)CCC(=O)N2CCCC(=O)N1CCN(c2cc(Cl)ccc2C)CC1	mHTT-CaM PPI inh 83.9
COc1cccc2c1OC1(CCCCC1)N1N=C(c3ccccc3)CC21 (centres undefined)	none
CSc1cccc2sc(NC(=O)c3cc(-c4ccco4)on3)nc12	none
C=CCc1cccc(C2Nc3ccccc3C(=O)N2O)c1O (centres undefined)	Pf apPOL block 57
O=C(NCc1ccccc1)c1cc(N2C(=O)C=CC2=O)ccc1Cl	none
CCCC1c2cccn2CCN1C(=O)Nc1ccc(OC)cc1 (centres undefined)	none
CS(=O)(=O)N1CCCC(C(=O)Nc2nnc(-c3ccno3)o2)C1 (centres undefined)	mHTT-CaM PPI inh 50.2
O=C(C[C@H]1C(=O)N(c2ccccc2)C[C@@H]1Cc1ccccc1)Nc1ccc(Br)cc1	none
N#CC1=C(N)OC2=C(C(=O)CC(c3ccccc3)C2)C1c1ccc(Cl)cc1 (centres undefined)	none
Cc1ccc(N2NC(=O)/C(=C\c3ccc(Cl)cc3)C2=O)cc1Cl	none
O=C(C1CC1)N1CCC(CCOCc2ccc(F)cc2)CC1	none
O=C(COc1ccccc1F)n1nnc2ccccc21	none
Cc1ccc(S(=O)(=O)N=C2Nc3ccccc3C2=C(C#N)C#N)cc1	none
Cc1ccc(NC(=O)N2CCC3(CC2)Nc2cc(F)ccc2-n2cccc23)cc1C	mHTT-CaM PPI inh 54
Nc1ncnc(Sc2nc3ccccc3o2)c1[N+](=O)[O-]	mHTT-CaM PPI inh 75.0
COc1ccc(NC(=O)c2cc3cccc(OC)c3oc2=O)c(OC)c1	Pf apPOL block 100
COc1ccc(C(=O)N2CCN(c3cccc(Cl)c3)CC2)cc1	none
CCOc1ccc(N2C(=O)CSC2c2cccc([N+](=O)[O-])c2)cc1 (centres undefined)	none
Cc1cc(C)c2[nH]c3c(c2c1)CC(NC(=O)C1CCCO1)CC3 (centres undefined)	mHTT-CaM PPI inh 53.8
Cc1sc2ccn(Cc3ccc(F)cc3)c(=O)c2c1C(=O)N1CCCCCC1	mHTT-CaM PPI inh 64
CCOC(=O)c1cc(-c2ccnn2S(=O)(=O)c2cccc(C(F)(F)F)c2)on1	Pf apPOL block 82 (no result: mHTT-CaM PPI inh)
CCC(=O)Nc1cccc(-c2noc(C3CCCN(C(=O)c4ccccc4C)C3)n2)c1 (centres undefined)	none
CCCCC(C(=O)O)n1c(O)c(C=C2C=Nc3ccccc32)sc1=S (centres undefined)	mHTT-CaM PPI inh 100
COc1ccc(CN2CCc3nc(N4CCN(c5ccccn5)CC4)ncc3C2)c(OC)c1	none
Cc1c(Br)c([N+](=O)[O-])nn1CC(=O)Nc1ccc(Oc2ccc(Cl)cc2)cc1	none
COc1c(C(=O)N2CCN(c3ccccc3)CC2)sc2ccc(F)cc12	mHTT-CaM PPI inh 60
O=C(Nc1cccc(Cl)c1)c1cccc([N+](=O)[O-])c1	mHTT-CaM PPI inh 92
CCc1nc(-c2ccc(C(=O)N3CCN(c4ccccc4)CC3)cc2)cs1	none
C=CCc1c(C)nc2nc(SCC(=O)Nc3ccc(C)c(C)c3)nn2c1C	mHTT-CaM PPI inh 53
COCC(C)(O)CNC(=O)C(=O)Nc1ccccc1C#N (centres undefined)	none
COc1ccc(N=C2C(=O)N(CN3CCN(Cc4ccccc4)CC3)c3ccccc32)cc1	none
COC(=O)c1ccc2c(c1)C(=O)C(=Cc1ccc(O)c(OC)c1)O2	none
CCOc1cc(C2Nc3ccccc3NC3=C2C(=O)CC(c2cccs2)C3)cc(Cl)c1O (centres undefined)	none
CC(C)CN1CCn2cc(C(=O)N3CCN(c4cccc(Cl)c4)CC3)nc2C1	mHTT-CaM PPI inh 86
CCC(=O)N1CCC2(C1)C(=O)N(C)c1ccccc12 (centres undefined)	none
CCN(Cc1ccncc1)C(=O)c1ccc(-c2ccc(F)cc2)s1	none
O=C(CC(NCc1cccnc1)C(=O)O)Nc1cc(Cl)cc(Cl)c1 (centres undefined)	none
CC1=C(C(=O)Nc2cccc(C(F)(F)F)c2)C2(CCCCCC2)OC1=O	mHTT-CaM PPI inh 98.3
CCNC(=O)c1nc(-c2ccc(C)cc2)n2c1CCCCC2	none
Cc1c(C(C)(C)C)sc(=NS(=O)(=O)c2cccc([N+](=O)[O-])c2)n1C	none
Cc1cccc(Nc2nccc(C3CCCN(C(=O)c4ccco4)C3)n2)c1 (centres undefined)	mHTT-CaM PPI inh 76.7
COc1ccc(NC(=O)CSc2nc3nc(C)c(Cc4ccccc4C)c(C)n3n2)cc1OC	mHTT-CaM PPI inh 55
O=C(Nc1nnc(-c2ccc(F)cc2)o1)c1ccc(S(=O)(=O)N2CCCc3ccccc32)cc1	none
O=C1CCN(Cc2ccccc2)CCN1[C@H](COc1ccccc1)c1ccccc1	mHTT-CaM PPI inh 84.8
CCc1cc(C(=O)Nc2ccc(C)cc2)nc2ccnn12	none
COc1cc(/C=C2/C(=O)N(c3ccc(Cl)c(Cl)c3)N=C2C)ccc1OCC(=O)O	mHTT-CaM PPI inh 51
COc1cc(CNc2ccc(F)c(Cl)c2)c([N+](=O)[O-])cc1OC	mHTT-CaM PPI inh 62
Cc1ccc(OCC(=O)Nc2nnc(C3CC(=O)N(c4ccccc4)C3)o2)cc1 (centres undefined)	none
COCCNC(=O)N1CC(c2nc(-c3cccc(C(F)(F)F)c3)no2)C1	none
O=C(NC(Nc1ccc([N+](=O)[O-])cc1)C(Cl)(Cl)Cl)c1ccccc1 (centres undefined)	none
CN(CC(C)(C)C)CC12CC3CC(CC(C3)C1)C2	none
COc1ccccc1NC1=C(Cl)C(=O)c2ccccc2C1=O	none (no result: mHTT-CaM PPI inh)
CC(C)(C)c1ccc(OCC(O)CN2CCN(CCO)CC2)cc1 (centres undefined)	none
Cc1cc(C2C(C#N)=C(N)N(c3ccc(F)cc3)C3=C2C(=O)CCC3)c(C)s1 (centres undefined)	none
Cc1ccc(C)c(OCCn2cc(C=C3C(=O)NC(=O)NC3=O)c3ccccc32)c1	none
Cc1ccc(NC(=O)C2CCN(c3cc(=O)n(C)c(=O)n3C)CC2)cc1	none
Cc1nn(CC(O)COC(c2ccccc2)c2ccccc2)c(C)c1Br (centres undefined)	mHTT-CaM PPI inh 99
CN1c2cc(Cl)ccc2C(=O)NC12CCN(C(=O)Nc1cc(F)ccc1F)CC2	none
CCCOc1ccc(-c2noc(C)n2)cc1OC	none
COCCn1c(SCC(=O)c2ccc(Cl)cc2)nc2c(c1=O)SC(C)C2 (centres undefined)	none
CC1(C)C(C=C(Cl)Cl)C1C(=O)Nc1ccccc1Cl (centres undefined)	none
Cc1cc(=O)[nH]c(SCC(=O)Nc2ccc(C(F)(F)F)cc2Cl)n1	none
Nc1nc2n(n1)C(c1ccc(Cl)cc1)CC(c1ccccc1)N2 (centres undefined)	none
NS(=O)(=O)c1ccc(NC(NC(=O)c2ccc([N+](=O)[O-])cc2)C(Cl)(Cl)Cl)cc1 (centres undefined)	none
N=C1NC(=O)/C(=C/c2ccc(Cl)cc2Cl)S1	Pf apPOL block 55.7
CC1=C/C(=C/c2ccc(-c3ccc([N+](=O)[O-])cc3)o2)C(=O)O1	none
Cc1nc(-c2cn[nH]c2-c2cc(C)c(O)cc2O)cs1	none
CC1CCCC(Nc2ccc(N3C(=O)CCC3=O)cc2[N+](=O)[O-])C1C (centres undefined)	none

Screening data from PubChem BioAssay.
